From PubChem BioAssay (EPA / NIEHS)
Where a structure was tested more than once in an assay, its records may differ in their call. Active and inactive are the calls of the source. Rule for the calls: active = hit-call score of the fitted dose curve at least 0.9, where 1 is the maximum; inactive = score below 0.9.

Key:
Details in all cases: mRNA level, 48 h; actives raise or lower the signal
[1] = read-out: Lipase C (LIPC), LIPC (gene 3990); assay: LTEA_HepaRG_LIPC: Life Technologies and Expression Analysis (LTEA) Assay for Lipase C (LIPC) using HepaRG (AID 2283514)
Procedure, shortened: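 In this multiplexed gene-expression screen, human HepaRG cultures received test chemicals for 48 h across eight concentrations with 100 uM highest, in duplicate. Values reflect LIPC mRNA induction or suppression versus DMSO vehicle, from normalized qRT-PCR.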

[2] = read-out: Lipoprotein lipase (LPL), LPL (gene 4023); assay: LTEA_HepaRG_LPL: Life Technologies and Expression Analysis (LTEA) Assay for Lipoprotein lipase (LPL) using HepaRG (AID 2283515)
Procedure, shortened: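 Concentration-response testing used half-log steps from 100 uM in 0.5% DMSO on human HepaRG cells, 48 h, duplicate wells. Phenobarbital 1 mM served as induction control; LPL mRNA was normalized to ACTB, GAPDH, POLR2A.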

[3] = read-out: MicroRNA 122 (MIR122), gene 406906; assay: LTEA_HepaRG_MIR122: Life Technologies and Expression Analysis (LTEA) Assay for MicroRNA 122 (MIR122) using HepaRG (AID 2283516); note: the transcript read is the microRNA miR-122
Procedure, shortened: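 Human liver HepaRG cultures receive test chemicals for 48 h at eight half-log concentrations from 100 uM. Expression is quantified by qRT-PCR with ACTB/GAPDH/POLR2A normalization and fitted bidirectionally against 0.5% DMSO.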

[4] = read-out: matrix metalloproteinase-10 (MMP10), MMP10 (gene 4319); assay: LTEA_HepaRG_MMP10: Life Technologies and Expression Analysis (LTEA) Assay for matrix metalloproteinase-10 (MMP10) using HepaRG (AID 2283517)
Procedure, shortened: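 In differentiated HepaRG cultures kept in 0.5% DMSO, test chemicals act for 48 h over an eight-point range with a top dose of 100 uM. Expression is then quantified by TaqMan RT-PCR against ACTB, GAPDH and POLR2A.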

MYC, MYC (gene 4609) = assay: LTEA_HepaRG_MYC: Life Technologies and Expression Analysis (LTEA) Assay for MYC using HepaRG (AID 2283518)
Procedure, shortened: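 Cells are thawed, plated and cultured 48 h, then treated for 48 h with test chemicals (eight half-log concentrations from 100 uM, 0.5% DMSO vehicle). RNA is isolated and MYC expression quantified by qRT-PCR against three housekeeping genes.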

[5] = read-out: Paternally Expressed 10 (PEG10), PEG10 (gene 23089); assay: LTEA_HepaRG_PEG10: Life Technologies and Expression Analysis (LTEA) Assay for Paternally Expressed 10 (PEG10) using HepaRG (AID 2283520);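 for AC50: PEG10 transcript by qRT-PCR normalised to ACTB GAPDH and POLR2A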
Procedure, shortened: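 Human HepaRG cultures are dosed for 48 h across an eight-point half-log series starting at 100 uM, with 0.5% DMSO as vehicle and baseline. Gain or loss of PEG10 transcript is measured by qRT-PCR and fitted in both directions.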

[6] = read-out: Nuclear factor NF-kappa-B p105 subunit (Homo sapiens) (UniProt P19838); assay: LTEA_HepaRG_NFKB1: Life Technologies and Expression Analysis (LTEA) Assay for Nuclear Factor Kappa B Subunit 1 (NFKB1) using HepaRG (AID 2283521)
Procedure, shortened: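 Differentiated human HepaRG cells in serum-free induction medium with 0.5% DMSO were exposed for 48 h to eight half-log concentrations, top 100 uM, in duplicate. NFKB1 mRNA measured by Fluidigm TaqMan qRT-PCR, normalised to ACTB, GAPDH and POLR2A; bidirectional fit versus DMSO.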

[7] = read-out: Protein phosphatase 2A (PPP2R4), PTPA (gene 5524); assay: LTEA_HepaRG_PPP2R4: Life Technologies and Expression Analysis (LTEA) Assay for Protein phosphatase 2A (PPP2R4) using HepaRG (AID 2283522)
Procedure, shortened: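 Cells were plated, cultured 48 h, switched to serum-free induction medium, then dosed for 48 h (8 points, max 100 uM, 0.5% DMSO). RNA was isolated and PPP2R4 expression measured by TaqMan qRT-PCR.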

[8] = read-out: Phosphatase and tensin (PTEN), PTEN (gene 5728); assay: LTEA_HepaRG_PTEN: Life Technologies and Expression Analysis (LTEA) Assay for Phosphatase and tensin (PTEN) using HepaRG (AID 2283523)
Procedure, shortened: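 Expression of PTEN is quantified in the human liver line HepaRG following two days of dosing (top concentration 100 uM, half-log dilutions, 0.5% DMSO). Values derive from bidirectional curve fitting relative to DMSO controls.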

[9] = read-out: solute carrier (SLC22A1), SLC22A1 (gene 6580); assay: LTEA_HepaRG_SLC22A1: Life Technologies and Expression Analysis (LTEA) Assay for solute carrier (SLC22A1) using HepaRG (AID 2283524);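 for AC50: TaqMan qRT-PCR normalized to ACTB GAPDH and POLR2A housekeeping genes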
Procedure, shortened: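 Transcript induction or suppression of SLC22A1 in human HepaRG cultures is scored after 48 h chemical treatment, with DMSO (0.5%) as baseline for bidirectional fitting. Concentrations span eight half-log points topping at 100 uM.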

[10] = read-out: Pyruvate Dehydrogenase Kinase 4 (PDK4), PDK4 (gene 5166); assay: LTEA_HepaRG_PDK4: Life Technologies and Expression Analysis (LTEA) Assay for Pyruvate Dehydrogenase Kinase 4 (PDK4) using HepaRG (AID 2283525)
Procedure, shortened: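 Eight-point, half-log concentration series (max 100 uM, 0.5% DMSO) applied to differentiated HepaRG cells for 48 h in duplicate. Endpoint: PDK4 mRNA induction or repression by qRT-PCR against DMSO baseline.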

[11] = read-out: NAD(P)H dehydrogenase [quinone] 1 (NQO1), NQO1 (gene 1728); assay: LTEA_HepaRG_NQO1: Life Technologies and Expression Analysis (LTEA) Assay for NAD(P)H dehydrogenase [quinone] 1 (NQO1) using HepaRG (AID 2283526)
Procedure, shortened: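 Transcript induction or suppression is quantified by qRT-PCR in human HepaRG liver cells dosed for 48 hours. Eight half-log concentrations topping at 100 uM are used, with 0.5% DMSO as vehicle and baseline.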

[12] = read-out: Nuclear factor erythroid 2-related factor 2 (Homo sapiens) (UniProt Q16236); assay: LTEA_HepaRG_NFE2L2: Life Technologies and Expression Analysis (LTEA) Assay for Nuclear factor erythroid 2-related factor 2 (NFE2L2) Transcription Factor using HepaRG (AID 2283527)
Procedure, shortened: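 Human liver HepaRG line treated in duplicate for 48 h with an eight-point series topping at 100 uM. Gene expression of NFE2L2 by qRT-PCR, bidirectionally fitted against the vehicle control.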

[13] = read-out: Signal transducer and activator of transcription 3 (Homo sapiens) (UniProt P40763); assay: LTEA_HepaRG_STAT3: Life Technologies and Expression Analysis (LTEA) Assay for Signal transducer and activator of transcription (STAT3) using HepaRG (AID 2283529)
Procedure, shortened: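 In this transcriptional endpoint, HepaRG cultures receive test chemicals at up to 100 uM for 48 h, tested in duplicate. STAT3 mRNA is normalized to ACTB, GAPDH and POLR2A.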

[14] = read-out: solute carrier (SLCO1B1), SLCO1B1 (gene 10599); assay: LTEA_HepaRG_SLCO1B1: Life Technologies and Expression Analysis (LTEA) Assay for solute carrier (SLCO1B1) using HepaRG (AID 2283530)
Procedure, shortened: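 Gain or loss of SLCO1B1 mRNA is fitted against the 0.5% DMSO vehicle in human HepaRG liver cells treated 48 h at up to 100 uM in half-log steps. Expression comes from qRT-PCR normalized to endogenous controls.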

[15] = read-out: Transforming Growth Factor (TGFA), TGFA (gene 7039); assay: LTEA_HepaRG_TGFA: Life Technologies and Expression Analysis (LTEA) Assay for Transforming Growth Factor (TGFA) using HepaRG (AID 2283532)
Procedure, shortened: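 Gene expression of TGFA was quantified by qRT-PCR after human HepaRG cells were treated for 48 h with test chemicals (eight concentrations, highest 100 uM, 0.5% DMSO). Activity in either direction was fitted relative to DMSO.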

[16] = read-out: Transforming Growth Factor (TGFB1), TGFB1 (gene 7040); assay: LTEA_HepaRG_TGFB1: Life Technologies and Expression Analysis (LTEA) Assay for Transforming Growth Factor (TGFB1) Transporter using HepaRG (AID 2283533)
Procedure, shortened: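 Expression change of TGFB1 in human HepaRG cells is measured after a 48 h chemical exposure, up to 100 uM in 0.5% DMSO vehicle. Curves are fitted in both directions relative to the DMSO baseline.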

TIMP1, TIMP1 (gene 7076) = assay: LTEA_HepaRG_TIMP1: Life Technologies and Expression Analysis (LTEA) Assay for TIMP1 using HepaRG (AID 2283534)
Procedure, shortened: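 We dosed human liver HepaRG cultures for 48 hours with up to 100 uM test chemical and measured TIMP1 expression by qRT-PCR. Activity in either direction is fitted relative to the 0.5% DMSO vehicle.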

[17] = read-out: Tumor necrosis factor receptor 1 (TNFRSF1A), TNFRSF1A (gene 7132); assay: LTEA_HepaRG_TNFRSF1A: Life Technologies and Expression Analysis (LTEA) Assay for Tumor necrosis factor receptor 1 (TNFRSF1A) using HepaRG (AID 2283535)
Procedure, shortened: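 Expression of TNFRSF1A in human HepaRG liver cells was measured by qRT-PCR 48 h after chemical dosing (maximum 100 uM). Bidirectional curve fitting used 0.5% DMSO as baseline.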

[18] = read-out: matrix metalloproteinase-3 (MMP3), MMP3 (gene 4314); assay: LTEA_HepaRG_MMP3: Life Technologies and Expression Analysis (LTEA) Assay for matrix metalloproteinase-3 (MMP3) using HepaRG (AID 2283519)
Procedure, shortened: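 Human liver HepaRG cultures received chemicals (top concentration 100 uM, 0.5% DMSO) for 48 h in duplicate. MMP3 mRNA induction or loss was then assessed via TaqMan qRT-PCR with housekeeping-gene normalisation.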

Measured: AC50

Nuclear factor NF-kappa-B p105 subunit (Homo sapiens), sequence (P19838 whole entry, looked up): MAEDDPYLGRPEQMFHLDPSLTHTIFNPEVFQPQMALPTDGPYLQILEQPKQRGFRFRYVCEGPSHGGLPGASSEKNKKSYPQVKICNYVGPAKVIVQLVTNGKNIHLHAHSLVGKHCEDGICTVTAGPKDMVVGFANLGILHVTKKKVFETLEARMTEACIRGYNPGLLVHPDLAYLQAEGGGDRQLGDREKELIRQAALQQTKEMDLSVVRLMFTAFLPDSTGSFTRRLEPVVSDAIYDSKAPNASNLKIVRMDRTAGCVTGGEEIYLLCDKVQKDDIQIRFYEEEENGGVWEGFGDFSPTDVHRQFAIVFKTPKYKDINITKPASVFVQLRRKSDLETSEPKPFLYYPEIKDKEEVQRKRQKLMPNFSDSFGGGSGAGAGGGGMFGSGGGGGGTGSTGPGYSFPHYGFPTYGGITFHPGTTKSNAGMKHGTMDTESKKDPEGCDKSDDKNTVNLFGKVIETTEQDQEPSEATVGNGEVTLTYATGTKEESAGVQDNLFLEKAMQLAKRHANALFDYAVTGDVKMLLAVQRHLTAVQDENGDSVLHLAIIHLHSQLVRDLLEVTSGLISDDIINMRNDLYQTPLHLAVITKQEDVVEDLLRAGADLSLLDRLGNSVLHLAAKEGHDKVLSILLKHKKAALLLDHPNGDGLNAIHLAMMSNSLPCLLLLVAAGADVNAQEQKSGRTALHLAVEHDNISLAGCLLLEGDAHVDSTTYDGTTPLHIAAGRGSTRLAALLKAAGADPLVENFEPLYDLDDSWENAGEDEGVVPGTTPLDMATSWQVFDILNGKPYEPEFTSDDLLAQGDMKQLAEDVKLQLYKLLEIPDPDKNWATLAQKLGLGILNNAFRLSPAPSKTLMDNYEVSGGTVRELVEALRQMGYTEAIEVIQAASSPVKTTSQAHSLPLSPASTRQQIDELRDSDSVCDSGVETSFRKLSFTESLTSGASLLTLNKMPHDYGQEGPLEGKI
Nuclear factor erythroid 2-related factor 2 (Homo sapiens), sequence (Q16236 whole entry, looked up): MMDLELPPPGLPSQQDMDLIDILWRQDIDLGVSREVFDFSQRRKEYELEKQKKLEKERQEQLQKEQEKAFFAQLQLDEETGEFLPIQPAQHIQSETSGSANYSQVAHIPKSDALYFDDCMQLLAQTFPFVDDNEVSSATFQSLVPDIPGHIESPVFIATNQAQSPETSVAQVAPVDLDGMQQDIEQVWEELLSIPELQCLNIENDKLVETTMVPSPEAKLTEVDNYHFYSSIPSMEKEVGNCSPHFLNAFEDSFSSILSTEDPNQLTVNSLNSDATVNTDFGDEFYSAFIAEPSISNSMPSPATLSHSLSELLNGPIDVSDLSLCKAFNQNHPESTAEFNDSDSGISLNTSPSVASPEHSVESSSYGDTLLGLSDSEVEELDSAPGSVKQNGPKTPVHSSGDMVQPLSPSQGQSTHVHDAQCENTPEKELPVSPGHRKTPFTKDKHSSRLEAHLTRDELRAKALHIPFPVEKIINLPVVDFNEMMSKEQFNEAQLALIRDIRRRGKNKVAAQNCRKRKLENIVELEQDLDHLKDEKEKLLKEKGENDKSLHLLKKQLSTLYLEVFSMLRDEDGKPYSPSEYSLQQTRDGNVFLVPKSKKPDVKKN
Signal transducer and activator of transcription 3 (Homo sapiens), sequence (P40763 whole entry, looked up): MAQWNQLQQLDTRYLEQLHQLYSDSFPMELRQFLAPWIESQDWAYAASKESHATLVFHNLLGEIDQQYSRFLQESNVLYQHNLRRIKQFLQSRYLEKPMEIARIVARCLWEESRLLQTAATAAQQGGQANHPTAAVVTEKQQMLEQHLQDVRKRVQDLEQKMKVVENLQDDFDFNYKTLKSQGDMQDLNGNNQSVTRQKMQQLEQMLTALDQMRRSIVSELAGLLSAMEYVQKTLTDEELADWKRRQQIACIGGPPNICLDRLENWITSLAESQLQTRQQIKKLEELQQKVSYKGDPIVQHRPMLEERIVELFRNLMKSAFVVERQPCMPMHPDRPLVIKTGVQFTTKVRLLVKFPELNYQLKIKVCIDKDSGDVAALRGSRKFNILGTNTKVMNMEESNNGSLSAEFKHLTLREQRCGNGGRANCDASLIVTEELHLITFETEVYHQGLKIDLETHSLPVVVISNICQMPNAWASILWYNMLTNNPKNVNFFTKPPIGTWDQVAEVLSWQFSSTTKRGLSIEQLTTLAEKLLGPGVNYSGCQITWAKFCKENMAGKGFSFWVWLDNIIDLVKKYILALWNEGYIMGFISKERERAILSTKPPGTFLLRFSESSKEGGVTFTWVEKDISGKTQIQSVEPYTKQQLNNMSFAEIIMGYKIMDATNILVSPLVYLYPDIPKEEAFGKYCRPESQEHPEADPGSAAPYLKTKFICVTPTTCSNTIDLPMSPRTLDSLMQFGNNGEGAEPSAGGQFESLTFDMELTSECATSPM

CN(C)N=O
not listed: [18]
inactive: all other assays above

O=C(O)C(Cl)(Cl)Cl
inactive: [1] | [2] | [3] | [4] | MYC, MYC (gene 4609) | [18] | [5] | [7] | [8] | [9] | [10] | [11] | [12] | [13] | [14] | [15] | [16] | TIMP1, TIMP1 (gene 7076) | [17]
active: [2] 9.92 µM

O=C(O)C(F)(F)C(F)(F)C(F)(F)C(F)(F)C(F)(F)C(F)(F)F
active: [10] 35.6 µM
inactive: all other assays above

Cc1ccccc1N
inactive: all assays above

CC(=O)[O][Hg][c]1ccccc1
inactive: [1] | [3] | [14]
active: [2] 29.3 µM | [4] 15.8 µM | MYC, MYC (gene 4609) 24.2 µM | [18] 50 µM | [5] 50 µM | [6] 23.2 µM | [7] 28 µM | [8] 69.5 µM | [9] 2.33 µM | [10] 13.1 µM | [11] 12.3 µM | [12] 23.4 µM | [13] 17 µM | [15] 23 µM | [16] 23 µM | TIMP1, TIMP1 (gene 7076) 83.7 µM | [17] 27.6 µM

ClC1(Cl)C2(Cl)C3(Cl)C4(Cl)C(Cl)(Cl)C5(Cl)C3(Cl)C1(Cl)C5(Cl)C24Cl (stereo unspecified)
active: [10] 16.8 µM
not listed: [6]
inactive: all other assays above

CC(C)(C)c1cc(O)ccc1O
inactive: all assays above

ClCC(Cl)CCl
not listed: [6] | [11]
inactive: all other assays above
